Bioassay records: PubChem BioAssay, several laboratories
An excerpt weighted towards active compounds, which were near 3% of everything screened.
Rv3671c protease: Rv3671c (M. tuberculosis) protease inhibition; AID 2606; hit rate 0.048% among 320,000; P9WHR9; inhibition, % at 5.96 µM; in the data active means inhibition above about 38%;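 further: extracellular domain of Rv3671c used as enzyme; 0% = enzyme with DMSO and 100% = no enzyme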
Target sequence (P9WHR9 whole entry, looked up, the tested form may be a part): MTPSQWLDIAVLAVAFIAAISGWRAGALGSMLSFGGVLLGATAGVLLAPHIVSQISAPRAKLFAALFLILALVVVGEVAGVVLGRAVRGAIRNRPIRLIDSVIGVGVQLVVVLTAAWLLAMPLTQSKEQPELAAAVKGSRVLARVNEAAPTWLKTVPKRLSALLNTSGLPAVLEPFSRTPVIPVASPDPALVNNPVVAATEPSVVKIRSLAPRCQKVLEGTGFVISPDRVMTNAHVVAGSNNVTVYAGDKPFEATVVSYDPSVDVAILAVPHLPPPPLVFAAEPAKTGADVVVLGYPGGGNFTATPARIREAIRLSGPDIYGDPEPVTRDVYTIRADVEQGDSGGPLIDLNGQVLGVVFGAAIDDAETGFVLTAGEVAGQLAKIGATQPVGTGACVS
Mtb FBA inh: inhibitors of M. tuberculosis fructose-bisphosphate aldolase; inhibition, % at 1 µM; P9WQA3; hit rate 2.3% among 360,000; purified M. tuberculosis FBA, fluorescence read-out; AID 588726; in the data active means inhibition above about 27%;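 further: 0% = vehicle and 100% = reference inhibitor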
Mtb BioA inh: inhibitors of Mycobacterium tuberculosis BioA enzyme; purified M. tuberculosis BioA enzyme, plate reader; inhibition, % at 9.99 µM; hit rate 0.096% among 360,000; AID 602481; in the data active means inhibition above about 40%
GDH-TPI inh: counter-screen for M. tuberculosis FBA inhibitors: GDH-TPI coupled enzymes. GDH-TPI coupled enzyme counterscreen, NADH absorbance. inhibition, % at 4.8 µM. hit rate 1.2% among 360,000; in the data active means inhibition above about 30%;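 further: 0% = DMSO wells and 100% = wells lacking the enzyme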
FadD28 binding: inhibitors of Mycobacterium tuberculosis FadD28 bisubstrate binding | FadD28 bisubstrate probe binding, fluorescence polarization | inhibition, % at 12.5 µM | hit rate 0.22% among 360,000; in the data active means inhibition above about 8.5%, passing the limit was not always enough
* hit, by the source's call; . = no result shown; + = active, no number.

SMILES	Rv3671c protease	Mtb FBA inh	Mtb BioA inh	GDH-TPI inh	FadD28 binding
COc1cccc(S(=O)(=O)Nc2ccc3c(c2)[C@H]2C[C@@H](CC(=O)NCc4cccc(F)c4)O[C@H](CO)[C@H]2O3)c1	.	.	3	.	.
CCOC(=O)c1cnn2c1[nH]c(=O)c1ccccc12	0	30*	-1	9	-2
N=c1c(S(=O)(=O)c2ccc(Br)cc2)cc2c(=O)n3ccccc3nc2n1Cc1ccccc1	-3	1	-2	6	-2
NC(=S)N/N=C/c1ncc(C(F)(F)F)cc1Cl	12	2	-1	46*	-2
O=C1NN(c2ccc(Cl)c(Cl)c2)C(=O)/C1=C/c1ccc(-c2ccccc2C(=O)O)o1	.	-11	-4	5	13*
N#C/C(=N\Nc1ccccc1)C(N)=S	15	-7	-1	31*	0
O=C1N/C(=N/S(=O)(=O)Cc2ccccc2)S/C1=C/c1ccc2c(c1)OCO2	-21	3	3	35*	-1
O=C(N/N=C/c1ccc(N2CCOCC2)cc1)c1ccc(NS(=O)(=O)c2cccs2)cc1	-19	6	.	35*	-2
Cc1cccn2c(=O)c3cc(C#N)c(=N)n(Cc4cccnc4)c3nc12	.	4	-1	10	-1
C[C@H](O)C#Cc1ccc2c(c1)O[C@H](CN(C)Cc1ccccn1)[C@H](C)CN([C@@H](C)CO)S2(=O)=O	.	.	0	.	.
CC(=O)Nc1ccc(N=Nc2ccccc2)cc1[N+](=O)[O-]	.	0	-2	31*	1
O=C(CN1C(=O)c2ccccc2S1(=O)=O)c1ccc(O)c(O)c1	8	0	1	59*	-1
COc1cc2ccccc2cc1C(=O)Nc1ccccc1N1CCCC1	-15	+	.	3	-5
COc1cc(/C=C2\SC(=Nc3ccc(Cl)c(C(=O)O)c3)NC2=O)c(Br)c(Br)c1O	.	-15	-12	22	15*
Cc1ccc(-n2c(O)c(C=Nc3ccccc3-c3n[nH]c(=S)[nH]c3=O)c3ccccc3c2=O)cc1C	.	5	.	14	-8
CCOc1c(C(N)=O)c(-c2ccccc2)c2c(=O)[nH]c3ccccc3n12	3	112*	1	14	0
Cc1noc(C)c1S(=O)(=O)Nc1ccc2c(c1)C(=O)N([C@@H](C)CO)C[C@H](C)[C@H](CN(C)S(=O)(=O)c1cn(C)cn1)O2	.	.	1	.	.
CCc1cc(=O)oc2c3c(cc(OCC(=O)NCc4ccncc4)c12)OC(C)(C)CC3	7	+	1	16	-2
O=C(C[C@H]1C[C@H]2c3cc(NC(=O)CC4CC4)ccc3O[C@H]2[C@H](CO)O1)NCc1cccnc1	.	.	0	.	.
COc1cc(/C=N/NC(=O)c2ccc(NS(=O)(=O)c3cccs3)cc2)cc(OC)c1O	4	1	-2	39*	0
O=C(Nc1nccs1)c1cnc2sccn2c1=O	.	1	-1	45*	0
COc1cc(/C=N/NC(=O)c2nc(C)cc(C)n2)ccc1O	-1	1	.	37*	0
CCOP(=O)(OCC)c1nc(-c2ccc(C)cc2)oc1N1CCOCC1	6	169*	0	15	-2
COC(=O)C(C)Oc1cc(OC(C)C(=O)OC)c2c(C)c(Cl)c(=O)oc2c1 (stereo unspecified)	1	+	5	11	-7
COc1ccc(-n2c(SCC(=O)Nc3nccs3)nc3sc4c(c3c2=O)CCN(C)C4)cc1	-14	3	8	32*	-2
SMILES	Rv3671c protease	Mtb FBA inh	Mtb BioA inh	GDH-TPI inh	FadD28 binding
Cc1ccccc1N=Nc1c(N)n[nH]c1N	.	-3	0	15	-1
COc1cc(/C=N/Nc2nc(=O)[nH]nc2C)ccc1O	-8	-6	.	32*	0
COC(=O)c1c(N)n(Cc2ccc(OC)cc2)c2nc3ccccc3nc12	1	159*	1	2	-2
COc1cccc(S(=O)(=O)N[C@@H]2CC[C@H](CCn3cc(-c4ccccn4)nn3)O[C@H]2CO)c1	.	.	0	.	.
COc1ccc(-c2ccc3c(c2)[C@H]2[C@H](CCN2S(=O)(=O)c2ccccc2C)[C@H](CO)N3)cc1	.	.	0	.	.
COc1ccc(NC(=O)N(C)C[C@H]2Oc3cc(C#CCC(C)C)ccc3S(=O)(=O)N([C@@H](C)CO)C[C@H]2C)cc1	.	.	1	.	.
COc1cc(OC)cc(C(=O)NC2CC(C)(C)NC(C)(C)C2)c1	0	+	-2	14	-1
Cc1cccc(NC(=S)N/N=C/c2cccc(O)c2)c1C	7	0	0	8	-5
O=S(=O)(c1ccc2ccccc2c1)N1CCN(S(=O)(=O)N2CCCCC2)CC1	6	1	0	1	-1
COc1ccc(S(=O)(=O)N[C@H]2CC[C@H](CC(=O)N3CCc4ccccc4C3)O[C@@H]2CO)cc1	.	.	-1	.	.
CC(C)CNC(=O)C(=O)NCCC1CCCCN1S(=O)(=O)c1cccs1 (stereo unspecified)	3	3	-1	-2	-2
COc1ccc(NC(=O)CCc2nnc3ccc(NCc4ccco4)nn23)cc1	-14	-1	0	1	-4
CN1C(=O)c2cc(NC(=O)C3CCCC3)ccc2OC[C@@H]2O[C@H](CC(=O)NCC(F)(F)F)CC[C@H]21	.	.	-2	.	.
CC(=O)Nc1nc2n(n1)C(c1ccc(Cl)cc1)C=C(C)N2 (stereo unspecified)	6	119*	.	12	-20
C[C@H](CO)N1C[C@H](C)[C@@H](CN(C)C(=O)NC2CCCCC2)Oc2ccc(NC(=O)C3CC3)cc2CC1=O	.	.	2	.	.
O=C(C[C@H]1CC[C@@H]2[C@H](COC[C@@H](O)CN2C(=O)Nc2cc(Cl)cc(Cl)c2)O1)NCC1CC1	.	.	-1	.	.
N=c1c(C(=O)NCC2CCCO2)cc2c(=O)n3ccccc3nc2n1C1CCCC1 (stereo unspecified)	5	+	1	-1	2
Cc1nc2ccccn2c1C(=O)N/N=C/c1cc(C)n(-c2ccc(Cl)cc2)c1C	1	5	-2	36*	-2
Cc1cccn2c(=O)c3cc(C(=O)NCc4ccccc4)c(=N)n(CCCN4CCOCC4)c3nc12	.	125*	-2	6	-2
Cc1cc(C)cc(Nc2ccc(C(=O)O)cc2N)c1	22	118*	11	-3	-1
COC(=O)C1=CN(C(C)C)C=C(C(=O)OC)C1c1cccc(OC)c1	4	+	.	17	-4
CCNC(=O)C(=O)NCCC1CCCCN1S(=O)(=O)c1cccs1 (stereo unspecified)	7	130*	2	12	-2
COc1ccccc1NC(=O)N(Cc1cc2cc(OC)c(OC)cc2[nH]c1=O)CC1CCCO1 (stereo unspecified)	4	19	5	34*	0
CCC(=O)N1[C@H](C(=O)N2CCc3ccccc3C2)[C@@H](CO)[C@@H]2Cn3c(cccc3=O)[C@@H]21	.	.	1	.	.
C[C@@H]1CN([C@@H](C)CO)C(=O)c2cc(C3=CCCC3)cnc2O[C@H]1CN(C)C(=O)c1ccc(F)cc1	.	.	-1	.	.
O=C1OCCN1C(=O)[C@H]1[C@H](c2ccccc2)C(c2ccccc2)=NN1c1ccc(Br)cc1	.	43*	1	16	-3
O=C(CC(F)(F)F)N1C[C@@H]2[C@H](c3ccccc31)[C@H](CO)N2CC1CCCCC1	.	.	0	.	.
Cc1nc2ccccn2c1C(=O)N/N=C/c1ccc2c(c1)OCO2	-6	-1	0	42*	-4
Cc1nc(N/N=C/c2ccc(O)cc2O)cc(N2CCOCC2)n1	4	-1	1	64*	0
